# Measurements as given in PubChem BioAssay (NCATS).
# Results filed as inconclusive are left out. A call without a number means that no potency is given here. A number with no mark means an inactive call. Activity calls are given as the source filed them. The call rests on the fitted dose curve; in most records, active means well fitted curve in the direction sought with a large enough effect; inconclusive means small, poorly fitted or top-dose-only effect, or another doubt; inactive means no such curve, though single readings can be large; an effect the other way counts as inactive or inconclusive.
# Tests used:
# [1] = Quantitative High-Throughput drug screen in 47 multiple myeloma cell lines against the NCATS MIPE library collection: MOLP8_DSMZ cell viability assay (AID 1918977); further: nearly all actives have a fitted effect of over 45% in size; further: potency means the concentration at half of the fitted maximal effect
# In short: (§1)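 Plated at 500 cells per well, myeloma lines received MIPE 4.0 compounds by pin tool. Following 48 h culture at 37 °C, CellTiter-Glo luminescence gave viability relative to DMSO and media-only controls.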
# [2] = Quantitative High-Throughput drug screen in 47 multiple myeloma cell lines against the NCATS MIPE library collection: NCIH929_DSMZ cell viability assay (AID 1918978); further: nearly all actives have a fitted effect of over 35% in size; further: potency means the concentration at half of the fitted maximal effect
# In short: as §1
# [3] = Quantitative High-Throughput drug screen in 47 multiple myeloma cell lines against the NCATS MIPE library collection: OCIMY1_PLB cell viability assay (AID 1918979); further: nearly all actives have a fitted effect of over 35% in size; further: potency means the concentration at half of the fitted maximal effect; on viability: series mostly up to about 46 µM
# In short: as §1
# [4] = Quantitative High-Throughput drug screen in 47 multiple myeloma cell lines against the NCATS MIPE library collection: MM1R_ATCC cell viability assay (AID 1918981); further: nearly all actives have a fitted effect of over 35% in size; further: potency means the concentration at half of the fitted maximal effect
# In short: as §1
# [5] = Quantitative High-Throughput drug screen in 47 multiple myeloma cell lines against the NCATS MIPE library collection: KMS28PE_JCRB cell viability assay (AID 1918983); further: nearly all actives have a fitted effect of over 35% in size; further: potency means the concentration at half of the fitted maximal effect
# In short: as §1
# [6] = Quantitative High-Throughput drug screen in 47 multiple myeloma cell lines against the NCATS MIPE library collection: KMS34_JCRB cell viability assay (AID 1918985); further: nearly all actives have a fitted effect of over 40% in size; further: potency means the concentration at half of the fitted maximal effect
# In short: as §1
# [7] = Quantitative High-Throughput drug screen in 47 multiple myeloma cell lines against the NCATS MIPE library collection: OCIMY7_PLB cell viability assay (AID 1918987); further: nearly all actives have a fitted effect of over 65% in size; further: potency means the concentration at half of the fitted maximal effect
# In short: as §1
# [8] = Quantitative High-Throughput drug screen in 47 multiple myeloma cell lines against the NCATS MIPE library collection: OCIMY5_PLB cell viability assay (AID 1918988); further: nearly all actives have a fitted effect of over 65% in size; further: potency means the concentration at half of the fitted maximal effect
# In short: as §1
# [9] = Quantitative High-Throughput drug screen in 47 multiple myeloma cell lines against the NCATS MIPE library collection: SKMM1_PLB cell viability assay (AID 1919863); details: SKMM1 myeloma viability, CellTiter-Glo ATP, 48 h; viability: hits give low values; further: nearly all actives have a fitted effect of over 35% in size; further: potency means the concentration at half of the fitted maximal effect; on viability: series mostly up to about 46 µM
# In short: as §1
# [10] = Quantitative High-Throughput drug screen in 47 multiple myeloma cell lines against the NCATS MIPE library collection: XG6_PLB cell viability assay (AID 1919865); further: nearly all actives have a fitted effect of over 40% in size; further: potency means the concentration at half of the fitted maximal effect
# In short: as §1
# [11] = Quantitative High-Throughput drug screen in 47 multiple myeloma cell lines against the NCATS MIPE library collection: XG1_PLB cell viability assay (AID 1919866); further: nearly all actives have a fitted effect of over 35% in size; further: potency means the concentration at half of the fitted maximal effect
# In short: as §1
# [12] = Quantitative High-Throughput drug screen in 47 multiple myeloma cell lines against the NCATS MIPE library collection: UTMC2_PLB cell viability assay (AID 1919868); details: CellTiter-Glo ATP luminescence, 48 h; viability (% of DMSO control): at 45.8 µM; further: nearly all actives have a fitted effect of over 55% in size; further: potency means the concentration at half of the fitted maximal effect
# In short: as §1
# [13] = Quantitative High-Throughput drug screen in 47 multiple myeloma cell lines against the NCATS MIPE library collection: PE2_PLB cell viability assay (AID 1919869); further: nearly all actives have a fitted effect of over 35% in size; further: potency means the concentration at half of the fitted maximal effect
# In short: as §1
# [14] = Quantitative High-Throughput drug screen in 47 multiple myeloma cell lines against the NCATS MIPE library collection: PCM6_Riken cell viability assay (AID 1919870); further: nearly all actives have a fitted effect of over 30% in size; further: potency means the concentration at half of the fitted maximal effect
# In short: as §1
# [15] = Quantitative High-Throughput drug screen in 47 multiple myeloma cell lines against the NCATS MIPE library collection: MM1S_ATCC cell viability assay (AID 1918980); further: nearly all actives have a fitted effect of over 45% in size; further: potency means the concentration at half of the fitted maximal effect
# In short: as §1
# [16] = Quantitative High-Throughput drug screen in 47 multiple myeloma cell lines against the NCATS MIPE library collection: LP1_DSMZ cell viability assay (AID 1918982); further: nearly all actives have a fitted effect of over 35% in size; further: potency means the concentration at half of the fitted maximal effect
# In short: as §1
# [17] = Quantitative High-Throughput drug screen in 47 multiple myeloma cell lines against the NCATS MIPE library collection: L363_DSMZ cell viability assay (AID 1918984); further: nearly all actives have a fitted effect of over 40% in size
# In short: as §1
# [18] = Quantitative High-Throughput drug screen in 47 multiple myeloma cell lines against the NCATS MIPE library collection: U266_ATCC cell viability assay (AID 1919864); further: nearly all actives have a fitted effect of over 35% in size; further: potency means the concentration at half of the fitted maximal effect
# In short: as §1
# [19] = Quantitative High-Throughput drug screen in 47 multiple myeloma cell lines against the NCATS MIPE library collection: VP6_DJ cell viability assay (AID 1919867); further: nearly all actives have a fitted effect of over 40% in size
# In short: as §1
# [20] = Quantitative High-Throughput drug screen in 47 multiple myeloma cell lines against the NCATS MIPE library collection: OPM1_PLB cell viability assay (AID 1918989); further: nearly all actives have a fitted effect of over 40% in size; further: potency means the concentration at half of the fitted maximal effect
# In short: as §1
compound,measurement,setting,value
C[C@@H]1CC[C@@]2(OC1)O[C@H]1C[C@H]3[C@@H]4CC=C5C[C@@H](O[C@@H]6O[C@H](CO)[C@@H](O[C@@H]7O[C@@H](C)[C@H](O)[C@@H](O)[C@@H]7O)[C@H](O)[C@@H]6O[C@@H]6O[C@@H](C)[C@H](O)[C@@H](O)[C@@H]6O)CC[C@]5(C)[C@@H]4CC[C@]3(C)[C@@H]1[C@H]2C,Potency,[1],1870 nM (active)
same,Potency,[2],4180 nM (active)
same,Potency,[3],1660 nM (active)
same,Potency,[4],2090 nM (active)
same,Potency,[5],2960 nM (active)
same,Potency,[6],1870 nM (active)
same,Potency,[7],3320 nM (active)
same,Potency,[8],1660 nM (active)
same,Potency,[9],2350 nM (active)
same,Potency,[10],3720 nM (active)
same,Potency,[11],2640 nM (active)
same,Potency,[12],2640 nM (active)
same,Potency,[13],4690 nM (active)
same,Potency,[14],3320 nM (active)
C#C[C@]1(O)C=C[C@@H]2[C@@H]3CCC4=CC(=O)CC[C@@H]4[C@H]3CC[C@@]21CC,Potency,[1],inactive
same,Potency,[2],inactive
same,Potency,[3],inactive
same,Potency,[15],inactive
same,Potency,[16],inactive
same,Potency,[5],inactive
same,Potency,[6],inactive
same,viability,[9],126%
same,Potency,[14],inactive
C[C@@H]1CC[C@H]2[C@@H](C)C(=O)O[C@@H]3O[C@@]4(C)CC[C@H]1[C@]32OO4,Potency,[1],187 nM (active)
same,Potency,[2],13200 nM (active)
same,Potency,[3],inactive
same,Potency,[15],296 nM (active)
same,Potency,[4],inactive
same,Potency,[16],inactive
same,Potency,[5],inactive
same,Potency,[17],inactive
same,Potency,[6],2960 nM (active)
same,Potency,[7],1870 nM (active)
same,viability,[9],103%
same,Potency,[18],inactive
same,Potency,[11],5900 nM (active)
same,Potency,[13],743 nM (active)
same,Potency,[14],6620 nM (active)
CC(C)[C@]12O[C@@H]1[C@@H]1O[C@]13[C@]1(O[C@H]1C[C@@H]1C4=C(CC[C@@]13C)C(=O)OC4)[C@H]2O,Potency,[1],inactive
same,Potency,[2],inactive
same,Potency,[3],inactive
same,Potency,[15],inactive
same,Potency,[4],inactive
same,Potency,[5],inactive
same,Potency,[6],inactive
same,Potency,[7],inactive
same,Potency,[8],inactive
same,viability,[9],-10.1%
same,Potency,[18],inactive
same,Potency,[10],inactive
same,Potency,[11],inactive
same,Potency,[12],inactive
same,Potency,[13],inactive
same,Potency,[14],inactive
Clc1ccccc1C(c1ccccc1)(c1ccccc1)n1cccn1,Potency,[1],16600 nM (active)
same,Potency,[2],inactive
same,Potency,[3],inactive
same,Potency,[15],469 nM (active)
same,Potency,[4],23500 nM (active)
same,Potency,[5],11800 nM (active)
same,Potency,[18],10500 nM (active)
same,Potency,[10],inactive
same,Potency,[11],inactive
same,Potency,[13],inactive
CC(=Cc1csc(C)n1)[C@@H]1C[C@H]2O[C@]2(C)CCC[C@H](C)[C@@H](O)[C@@H](C)C(=O)C(C)(C)[C@@H](O)CC(=O)O1,Potency,[1],inactive
same,Potency,[2],inactive
same,Potency,[3],inactive
same,Potency,[15],inactive
same,Potency,[16],inactive
same,Potency,[6],inactive
same,Potency,[7],inactive
same,viability,[9],69.9%
same,Potency,[10],inactive
same,Potency,[19],inactive
same,Potency,[13],inactive
same,Potency,[14],inactive
O=C(O)CNC(=O)c1c(O)c2ccccc2n(Cc2ccccc2)c1=O,Potency,[1],inactive
same,Potency,[2],inactive
same,Potency,[3],inactive
same,Potency,[4],inactive
same,Potency,[16],inactive
same,Potency,[6],inactive
same,Potency,[8],inactive
same,Potency,[20],inactive
same,Potency,[10],inactive
same,Potency,[11],inactive
same,Potency,[13],inactive
same,Potency,[14],inactive
C[C@H]1CCCC=CC2C[C@H](O)C[C@@H]2[C@H](O)C=CC(=O)O1 (some centres not stated),Potency,[1],inactive
same,Potency,[2],inactive
same,Potency,[3],inactive
same,Potency,[15],inactive
same,Potency,[4],inactive
same,Potency,[16],inactive
same,Potency,[6],inactive
same,Potency,[7],inactive
same,Potency,[8],inactive
same,Potency,[18],inactive
same,Potency,[10],inactive
same,Potency,[11],inactive
same,Potency,[12],inactive
same,Potency,[13],inactive
CC(C)N(CCNC(=O)CN1CCCC1=O)C(C)C,Potency,[1],inactive
same,Potency,[2],inactive
same,Potency,[3],inactive
same,Potency,[4],inactive
same,Potency,[5],inactive
same,Potency,[6],inactive
same,Potency,[18],inactive
same,Potency,[10],inactive
same,Potency,[12],inactive
same,Potency,[13],inactive
CC(=O)OCC1=C(C(=O)O)N2C(=O)[C@@H](N)[C@@H]2SC1,Potency,[1],inactive
same,Potency,[2],inactive
same,Potency,[3],inactive
same,Potency,[5],inactive
same,viability,[9],121%
same,Potency,[18],inactive
same,Potency,[10],inactive
same,Potency,[11],inactive
same,Potency,[12],inactive
same,Potency,[13],inactive
same,Potency,[14],inactive
C=CCON=C(C[C@H]1O[C@@H]2O[C@]3(C)CC[C@@H]4[C@H](C)CC[C@@H]([C@H]1C)[C@@]24OO3)[C@H]1O[C@@H]2O[C@]3(C)CC[C@H]4[C@H](C)CC[C@@H]([C@@H]1C)[C@@]24OO3,Potency,[1],235 nM (active)
same,Potency,[2],148 nM (active)
same,Potency,[3],187 nM (active)
same,Potency,[15],526 nM (active)
same,Potency,[4],296 nM (active)
same,Potency,[5],264 nM (active)
same,Potency,[6],264 nM (active)
same,Potency,[7],105 nM (active)
same,Potency,[8],187 nM (active)
same,Potency,[20],526 nM (active)
same,Potency,[9],264 nM (active)
same,Potency,[18],332 nM (active)
same,Potency,[10],264 nM (active)
same,Potency,[11],418 nM (active)
same,Potency,[12],372 nM (active)
same,Potency,[13],469 nM (active)
same,Potency,[14],526 nM (active)
CC[C@@H]1[C@@H](C)O[C@@](O)([C@@H](C)[C@H](O)[C@H](C)[C@H]2OC(=O)C=CC=C[C@@H](C)[C@@H]([C@@H](C)[C@@H](O)[C@H](C)[C@@]3(O)C[C@H](O[C@H]4C[C@H](O)[C@H](O)[C@H](C)O4)[C@H](CC)[C@@H](C)O3)OC(=O)C=CC=C[C@@H]2C)C[C@H]1O[C@H]1C[C@H](O)[C@H](O)[C@H](C)O1,Potency,[1],418 nM (active)
same,Potency,[2],935 nM (active)
same,Potency,[3],833 nM (active)
same,Potency,[15],469 nM (active)
same,Potency,[4],526 nM (active)
same,Potency,[16],590 nM (active)
same,Potency,[5],372 nM (active)
same,Potency,[6],935 nM (active)
same,Potency,[7],662 nM (active)
same,Potency,[8],372 nM (active)
same,Potency,[20],1050 nM (active)
same,Potency,[9],662 nM (active)
same,Potency,[10],469 nM (active)
same,Potency,[11],469 nM (active)
same,Potency,[12],1050 nM (active)
same,Potency,[13],833 nM (active)
same,Potency,[14],743 nM (active)
